# NPC1 promoter act: activates the NPC1 promoter; actives 2.4% (n = 320,000); Huh7 NPC1 promoter luciferase reporter, 24 h; Potency, µM (highest dose often 9.22 µM), hits mostly activators; also: nearly all actives have a fitted effect of over 60% in size
#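 Readout is luciferase luminescence, reflecting NPC1 promoter activation in stably transfected Huh7 cells after 24 h compound exposure at 37 °C in reduced-serum medium with 10% FBS.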
# SMN2 splice up: enhancers of SMN2 splice variant expression; HEK293 SMN2-luciferase splicing reporter, luminescence, 30-36 h; actives 2.8% (n = 210,000); Potency, µM (doses to about 46.1 µM), actives largely listed as activators; AID 1458; also: nearly all actives have a fitted effect of over 55% in size
#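 HEK293 cells carry an SMN2 […]–luciferase reporter in which exon 7 inclusion puts luciferase in frame. Cells were plated 10-12 h before compound addition, then incubated 30-36 h at 37C. ONE-Glo luminescence was read; sodium butyrate at 4.5 mM final served as control.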
# FLuc counter: firefly luciferase modulation, counter-screen for miR-21 project. purified FLuc, Km substrates, luminescence inhibition. Potency, µM (top dose mostly 57.5 µM), actives largely listed as inhibitors. actives 6.9% (n = 360,000); also: nearly all actives have a fitted effect of over 55% in size
# Target sequence (P08659 whole entry, looked up): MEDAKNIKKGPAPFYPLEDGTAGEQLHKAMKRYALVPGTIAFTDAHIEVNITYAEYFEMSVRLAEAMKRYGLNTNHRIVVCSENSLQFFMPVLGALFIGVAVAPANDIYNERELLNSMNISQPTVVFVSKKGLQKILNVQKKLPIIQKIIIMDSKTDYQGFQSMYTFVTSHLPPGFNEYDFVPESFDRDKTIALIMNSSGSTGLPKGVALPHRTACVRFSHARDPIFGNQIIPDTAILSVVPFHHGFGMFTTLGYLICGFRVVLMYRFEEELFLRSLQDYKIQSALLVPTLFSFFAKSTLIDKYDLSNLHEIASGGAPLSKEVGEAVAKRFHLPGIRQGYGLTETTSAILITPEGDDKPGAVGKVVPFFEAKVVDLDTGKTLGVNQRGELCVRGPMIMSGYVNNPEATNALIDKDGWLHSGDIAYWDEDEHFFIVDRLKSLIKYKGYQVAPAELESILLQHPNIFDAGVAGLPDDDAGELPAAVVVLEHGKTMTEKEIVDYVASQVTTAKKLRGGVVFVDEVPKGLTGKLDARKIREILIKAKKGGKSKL
#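 Purified P. pyralis luciferase, 10 nM final, with Km-level 10 uM D-luciferin and 10 uM ATP in 50 mM Tris acetate pH 7.5, 10 mM Mg acetate, 0.01% Tween-20, 0.05% BSA; 6-point qHTS titration about 60 µM downward; luminescence read.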
# ELG1 genotoxic: genotoxicity induction in ELG1-luciferase HEK293T cells; HEK293T ELG1-luciferase reporter, luminescence, 16 h; Potency, µM (series often up to 46 µM), hits mostly activators; actives 1.3% (n = 330,000); also: nearly all actives have a fitted effect of over 60% in size
#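 DMSO vehicle served as control against compound-treated ELG1-luciferase HEK293T cells; exposure lasted 16 hr at 37 °C and 5% CO2, followed by ONE-Glo luminescence detection after 30 min.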
# KinaseGlo FLuc: Kinase-Glo luciferase inhibition (counter-screen) | Kinase-Glo luciferase, ATP luminescence, 8 min | AID 1379 | actives 0.28% (n = 200,000) | Potency, µM (highest dose often 38.3 µM), most hits filed as inhibitors; also: nearly all actives have a fitted effect of over 60% in size
#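 Kinase-Glo luciferase light output from ATP and luciferin was measured with 10 uM ATP, within the enzyme's linear range. Buffer: 50 mM imidazole pH 7.2, 50 mM KCl, 7 mM MgCl2, 0.01% Tween 20, 0.05% BSA; luminescence read after 8 min at ambient temperature.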
# Rab9 promoter act: activators of Rab9 promoter. Huh7 Rab9 promoter-luciferase reporter, luminescence, 24 h. Potency, µM (top dose mostly 9.22 µM), most hits filed as activators. actives 2.8% (n = 320,000). AID 485297; also: nearly all actives have a fitted effect of over 60% in size
#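 Stable Rab9-luc Huh7, 1500 cells/well, 2 h settle; cmpd in DMSO, 24 h, 37 °C/5% CO2; luciferase reagent 10 min RT; luminescence.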
# Hits are given with their value; n = inactive; u = inconclusive; x = not tested or not shown; [ ] = another dose, or the depositor's remark. Rows were chosen to be rich in hits. Some 7.5% of all compounds tested hit in one or more screens of this group. Calls follow the shape of the dose curve; as a rule, active = well fitted curve in the direction sought with a large enough effect; inconclusive = small, poorly fitted or top-dose-only effect, or another doubt; inactive = no such curve, though single readings can be large; an effect the other way counts as inactive or inconclusive.
SMILES,NPC1 promoter act,SMN2 splice up,FLuc counter,ELG1 genotoxic,KinaseGlo FLuc,Rab9 promoter act
CCOc1cc(C2C(C(=O)Nc3ccccc3)=C(C)Nc3ncnn32)cc(Br)c1O (centres undefined),x,x,n,x,x,x
CC(=Nc1ccccc1)C1=C(O)COC1=O,n,n,n,n,n,n
Cc1ccc(/C=C/C(=O)N2CCCN(C(=O)/C=C/c3ccc(C)cc3)CC2)cc1,n,u,10.7µM,n,n,n
Cc1ccc(OCC(=O)N/N=C/C=C/c2ccco2)cc1,n,n,19µM,n,n,n
Cc1cc(Cl)c2oc(C(=O)N3CCN(C(=O)c4ccco4)CC3)c(C)c2c1,u,x,11µM,u,x,u
Cc1cccc(NC(=O)C(=O)N/N=C/c2ccncc2)c1,n,n,n,n,n,n
O=C(c1cc(-c2cccc(Br)c2)nc2ccccc12)N1CCCC1,n,x,15µM,n,x,n
O=C(CCSc1ccccc1)NCCSCc1ccccc1,n,n,21µM,n,n,n
O=C(N/N=C/c1cccs1)c1n[nH]c2c1CCC2,u,5µM,3.4µM,u,u,u
COc1ccc(Nc2nccc(-c3cccc(N)c3)n2)cc1,1.78µM,x,2.69µM,n,x,u
COC(=O)[C@H](Cc1ccccc1)NC(=O)NCc1ccc(C)cc1,n,x,21.3µM,n,x,n
COC(=O)c1ccc(NC(=O)CSc2nc3ccccc3c(=O)[nH]2)cc1,n,n,n,u,n,n
COc1ccc(Cc2nc(C(=O)Nc3ccccc3)cs2)cc1,u,n,19µM,n,n,n
CC1=NN(c2ccccc2)C(=O)C1C(=O)C(=O)Nc1ccc(F)cc1 (centres undefined),u,x,9.53µM,u,x,3.16µM
OC[C@@H](O)[C@@H](O)CCc1ccccc1,x,n,x,x,n,x
CCOC(=O)C1CCN(C(=O)c2cn(-c3ccccc3)nc2-c2cccnc2)CC1,n,n,13.5µM,n,n,n
COc1ccc(C2NC(=O)N(C)C3=C2C(=O)N(c2ccc(C)cc2)C3)cc1 (centres undefined),x,n,n,x,x,x
CCN1C(=O)c2ccc(C(=O)Nc3nccs3)cc2C1=O,n,n,u,n,n,n
O=C(CSc1ncc(-c2ccc(F)cc2)[nH]1)N1CCCCC1,n,11.2µM,u,u,n,u
CCOc1ccc(/C=C/C(=O)CCC(=O)O)cc1,u,x,1.07µM,u,n,0.708µM
CC1CCc2nc(/C(C#N)=C/c3ccncc3)sc2C1 (centres undefined),2.8µM,18µM,9.5µM,u,n,3.2µM
Cc1ccccc1CNC(=O)Cc1ccc(NC(=O)N2CCCCc3ccccc32)cc1,x,x,n,x,x,x
Cc1ccc2nc(NC(=O)C3CCN(S(=O)(=O)c4cc([N+](=O)[O-])ccc4Cl)CC3)sc2c1,n,n,u,n,n,n
CCOC(=O)Cc1csc(NC(=O)Nc2ccc(C)cc2)n1,n,x,3.01µM,n,x,n
Cc1ccc(N=Cc2cccc(O)c2O)c(C)c1,n,n,u,n,n,n
SMILES,NPC1 promoter act,SMN2 splice up,FLuc counter,ELG1 genotoxic,KinaseGlo FLuc,Rab9 promoter act
CN1CCN(c2ccc(-c3cccc(NC(=O)COc4ccccc4)c3)nn2)CC1,1.6µM,x,1.5µM,2.6µM,x,1.6µM
COc1ccc(C(=O)Nc2ccc3c(c2)OCCO3)cc1[N+](=O)[O-],n,n,11µM,n,n,u
CCNC(=S)N/N=C/c1cccc(OCc2c(F)cccc2Cl)c1,n,n,17µM,n,n,n
O=C(CSCc1ccc(Cl)cc1)c1ccco1,n,n,15.1µM,n,n,n
CCN(CC(=O)Nc1c(F)cccc1F)C(=O)c1cn2ccccc2n1,n,x,n,n,x,n
CC(O)c1cccc(N=Cc2ccc3ccccc3c2O)c1 (centres undefined),n,x,27µM,n,x,n
CC1CCN(C(=O)CN2C(=O)C(=O)N(C)C2=O)c2ccccc2S1 (centres undefined),n,x,x,n,x,n
Cc1cccc2cc(/C=N/Nc3ccc(C(=O)O)cc3)c(Cl)nc12,0.4µM,x,0.67µM,5.2µM,x,0.4µM
CC1=NN(C(N)=S)C(=O)C1N=Nc1cccc([N+](=O)[O-])c1 (centres undefined),3.5µM,x,12µM,n,x,u
CCc1c(C(=O)N/N=C/c2cccs2)nnn1-c1nonc1N,n,x,12µM,n,x,n
COC(=O)c1sc(-c2ccc(Cl)cc2)cc1NC(=O)c1ccccc1C(=O)O,n,x,21µM,n,x,n
O=C(COC(=O)c1ccco1)Nc1nc2ccc([N+](=O)[O-])cc2s1,n,x,19µM,n,x,n
CCCCn1c(N)c(N(CC(C)C)C(=O)C(C)SCc2nc3sc(C)c(C)c3c(=O)[nH]2)c(=O)[nH]c1=O (centres undefined),n,x,n,n,x,n
O=S(=O)(O)c1ccc(NN(c2c(O)ccc3ccccc23)S(=O)(=O)O)cc1,x,n[9.22 µM],x,x,n[7.66 µM],x
Cc1ccc2oc(-c3ccc(C)c(NC(=O)/C=C/c4ccco4)c3)nc2c1,x,u,12µM,x,x,x
Cc1ccc(NC(=O)Cn2c(O)c(N=NC(=O)c3cc4ccccc4cc3O)c3ccccc32)cc1,n,n,u,n,n,n
C/C(=N/NC(=O)c1cccc(N2CCCC2=O)c1)c1ccncc1,u,x,15µM,u,n,3.2µM
CCc1nnc(SCc2nc(-c3ccccc3Cl)oc2C)c2cc3sc(C)cc3n12,x,x,n,x,x,x
CCc1noc(C)c1C(=O)OC(C)C(=O)Nc1cc([N+](=O)[O-])ccc1OC (centres undefined),n,x,n,n,x,n
CCOC(=O)C(C)n1nc(/C=C/c2ccc(OC)cc2)ccc1=O (centres undefined),n,n,n,n,n,n
COc1ccc(-c2cn3cc(Br)cnc3n2)cc1,n,10µM,u,21µM,n,u
O=[N+]([O-])c1cccn2cc(-c3ccc(Br)cc3)nc12,u,x,u,u,n,2.8µM
Cc1ccc(NC(=O)CN(C)C(=O)CSc2nnc(N)s2)cc1,n,x,n,n,x,n
CCOC(=O)c1c(NC(=O)c2cc(-c3ccc(OC)cc3)on2)sc(C)c1C,x,n,n,x,x,x
Cc1cccnc1Nc1nc(-c2ccccc2)cs1,3.2µM,x,1.9µM,2.6µM,x,3.5µM
CCC(NC(=O)CN1CCN(C(=O)c2cccs2)CC1)c1ccc(C)cc1 (centres undefined),n,x,n,n,x,n
O=C(N/N=C/c1cccc(Oc2ccccc2)c1)c1cc[n+]([O-])cc1,n,n,u,n,n,n
COc1ccc(Cl)c2c1[nH]c1nc(SCc3cccnc3)nnc12,n,n,n,n,n,n
O=C(/C(=C(\[O-])c1ccccc1)[n+]1ccc2ccccc2c1)c1ccccc1,n,n,23.9µM,n,n,n
O=C(CSc1n[nH]c(-c2ccccc2)n1)NCCc1ccccc1,x,x,n,x,x,x
